{
  "source": "PubChem BioAssay AID2414",
  "about": "(Southern Research Specialized Biocontainment Screening …, 2010)",
  "note": "Measured potencies and affinities stand elsewhere. The source made the active and inactive calls. The rule behind the calls is not given here.",
  "data": [
    {"assay": "Vero 76 cell viability after compound exposure – Vero 76 cells, synthesized analogs, cytotoxicity control for West Nile virus antiviral project, SAR follow-up (AID 2414)", "conditions": "Vero 76 cells viability, cytotoxicity CC50; series mostly up to 66.6 µM", "values": [
      {"smiles": "OC1c2c(F)cccc2N=C2CCCCN21", "note": "(centres undefined)", "outcome": "inactive"},
      {"smiles": "O=C(CSc1nc2cccc(F)c2c(=O)n1-c1ccccc1)Nc1ccc2c(c1)CCC2", "outcome": "inactive"},
      {"smiles": "CC1(O)c2cc(Br)ccc2N=C2CCCN21", "note": "(centres undefined)", "outcome": "inactive"},
      {"smiles": "OC1c2c(F)cccc2N=C2CCCN21", "note": "(centres undefined)", "outcome": "inactive"},
      {"smiles": "CCCN(C(=O)c1ccccc1Cl)c1nc(-c2ccc(OC)cc2)cs1", "outcome": "inactive"},
      {"smiles": "O=c1c2cc(Cl)cc(Cl)c2nc2n1CCC2", "outcome": "inactive"},
      {"smiles": "COc1ccccc1NC(=O)CSc1nc2ccccc2c(=O)n1-c1ccc(F)cc1", "outcome": "inactive"},
      {"smiles": "O=c1c2cccc(Cl)c2nc2n1CCC2", "outcome": "inactive"},
      {"smiles": "COc1ccc(Cn2nc(C)cc2OC(=O)c2c(F)cccc2F)cc1", "outcome": "inactive"},
      {"smiles": "CC(=O)Nc1ccc2nc3n(c(=O)c2c1)CCC3", "outcome": "inactive"},
      {"smiles": "O=c1c2cc([N+](=O)[O-])ccc2nc2n1CCC2", "outcome": "inactive"},
      {"smiles": "OC1c2cc(Cl)cc(Cl)c2N=C2CCCN21", "note": "(centres undefined)", "outcome": "inactive"},
      {"smiles": "CCCCN(C(=O)c1ccccc1Cl)c1nc(-c2ccc(OC)cc2)cs1", "outcome": "inactive"},
      {"smiles": "COc1ccc(-c2csc(N(Cc3ccccc3)C(=O)c3ccccc3Cl)n2)cc1", "outcome": "inactive"},
      {"smiles": "O=c1c2cc(I)ccc2nc2n1CCC2", "outcome": "inactive"},
      {"smiles": "O=C(CSc1nc2ccc(F)cc2c(=O)n1-c1ccccc1)Nc1ccc2c(c1)CCC2", "outcome": "inactive"},
      {"smiles": "O=C(CSc1nc2ccccc2c(=O)n1-c1ccc(F)cc1F)Nc1ccc(N2CCOCC2)cc1", "outcome": "inactive"},
      {"smiles": "COc1ccc(Cn2nc(C)cc2OC(=O)c2c(F)ccc(C)c2F)cc1", "outcome": "inactive"},
      {"smiles": "O=C(CSc1nc2ccccc2c(=O)n1-c1ccc(F)cc1)Nc1ccc2c(c1)OCCO2", "outcome": "inactive"},
      {"smiles": "Cc1cccc2nc3n(c(=O)c12)CCC3", "outcome": "inactive"},
      {"smiles": "O=c1c2c(F)cccc2nc2n1CCC2", "outcome": "inactive"},
      {"smiles": "OC1c2c(F)cccc2N=C2CCCCCN21", "note": "(centres undefined)", "outcome": "inactive"},
      {"smiles": "COc1ccc(-c2csc(N(CCCBr)C(=O)c3ccccc3Cl)n2)cc1", "outcome": "inactive"},
      {"smiles": "O=[N+]([O-])c1ccc2c(c1)C(O)N1CCCC1=N2", "note": "(centres undefined)", "outcome": "inactive"},
      {"smiles": "OC1c2cc(I)ccc2N=C2CCCN21", "note": "(centres undefined)", "outcome": "inactive"},
      {"smiles": "Cc1ccc2nc3n(c(=O)c2c1)CCC3", "outcome": "inactive"},
      {"smiles": "Cc1cccc2c(=O)n3c(nc12)CCC3", "outcome": "inactive"},
      {"smiles": "Cc1cc(OC(=O)c2c(F)cccc2F)n(Cc2ccccc2)n1", "outcome": "inactive"},
      {"smiles": "Nc1ccc2nc3n(c(=O)c2c1)CCC3", "outcome": "inactive"},
      {"smiles": "COc1ccc(NC(=O)CSc2nc3ccccc3c(=O)n2-c2ccc(F)cc2)cc1", "outcome": "inactive"},
      {"smiles": "COc1ccc(-c2csc(N(C)C(=O)c3ccccc3Cl)n2)cc1", "outcome": "inactive"},
      {"smiles": "OC1c2cc(Br)ccc2N=C2CCCCN21", "note": "(centres undefined)", "outcome": "inactive"},
      {"smiles": "CC1CC(C)CN(C(=O)CSc2nc3ccccc3c(=O)n2-c2ccc(F)cc2)C1", "note": "(centres undefined)", "outcome": "inactive"},
      {"smiles": "COc1ccc(Cn2nc(C)cc2OC(=O)c2ccccc2)cc1", "outcome": "inactive"}
    ]}
  ]
}
